Measured values taken from PubChem BioAssay AID1851 (National Center for Advancing Translational Sciences (NCATS), 2009).
Out of some 16,000 compounds screened, about 4,000 (25%) were called active. Roughly 26% stayed inconclusive and do not appear here. A selection follows. A number with no mark means an inactive call. The call rests on the fitted dose curve; in most records, active means well fitted curve in the direction sought with a large enough effect; inconclusive means small, poorly fitted or top-dose-only effect, or effect the other way; inactive means no such curve, though single readings can be large or run the other way.

biological target: Cytochrome P450 2C9 (Homo sapiens) (UniProt P11712); experiment: Cytochrome panel assay with activity outcomes; details: recombinant CYP, pro-luciferin dealkylation, luminescence, p450-cyp2c9; series mostly up to 57.1 µM; activity, negative = inhibition: at the top concentration
Sequence (P11712 whole entry, looked up): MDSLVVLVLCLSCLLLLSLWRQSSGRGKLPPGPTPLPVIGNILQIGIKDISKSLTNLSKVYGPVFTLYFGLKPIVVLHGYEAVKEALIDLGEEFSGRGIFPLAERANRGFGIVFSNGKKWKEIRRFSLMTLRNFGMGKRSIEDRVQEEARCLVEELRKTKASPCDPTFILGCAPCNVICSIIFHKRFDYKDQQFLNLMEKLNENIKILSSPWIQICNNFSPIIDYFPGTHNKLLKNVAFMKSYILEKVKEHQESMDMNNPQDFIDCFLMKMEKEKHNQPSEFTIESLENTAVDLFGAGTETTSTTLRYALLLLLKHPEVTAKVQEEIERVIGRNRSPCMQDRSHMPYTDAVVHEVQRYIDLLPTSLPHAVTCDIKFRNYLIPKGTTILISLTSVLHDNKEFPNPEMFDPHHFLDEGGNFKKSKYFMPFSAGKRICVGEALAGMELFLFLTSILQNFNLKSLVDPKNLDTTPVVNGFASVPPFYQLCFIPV
On the % scale 0 is the no-effect control and ±100 the full control effect.

Structure (SMILES)	activity, negative = inhibition	AC50
O=C(Nc1cccn(Cc2c(Cl)cccc2Cl)c1=O)c1ccc(Cl)cc1Cl	–	3.55 µM (active)
O=C(CCc1ccccc1)NNC(=S)NC(=O)c1ccccc1	–	15.8 µM (active)
C/C(=N\NC(=O)c1ccc(Br)cc1)c1ccccc1	9.36%	–
CCN(CC)CCc1nc(-c2ccccc2)no1	-0.446% [at 25.6 µM]	–
Cc1ccc(S(=O)(=O)c2c(C)nn(C(C)(C)C)c2OC(=O)c2cccs2)cc1	–	3.16 µM (active)
Cc1nc2ncnn2c(C)c1CCC(=O)N1CCN(C(=O)c2ccco2)CC1	-6.62%	–
COc1ccc(CNC(=O)/C=C/c2ccc(OCCCF)cc2)cc1	-25.4%	–
N#Cc1ccccc1NC(=O)Nc1cccs1	-22.3%	–
CC(=NCC(=O)O)c1ccccc1	2.4% [at 11.4 µM]	–
C=CCSc1nc2ccccc2n1C(=O)/C=C/c1cc(OC)c(OC)c(OC)c1	–	7.94 µM (active)
Cc1ccccc1C(=O)c1c[nH]c(C(=O)NCC2CCCO2)c1 (centres undefined)	25.6%	–
N=C1CCC[C@@H]1C(=S)SCCC(N)=O	17.6% [at 11.4 µM]	–
Cc1ccc(C(=O)N/N=C/c2ccc([N+](=O)[O-])s2)cc1	-24.8%	–
CN(Cc1ccco1)c1ccnc(-c2cccc(NS(C)(=O)=O)c2)n1	-11.7% [at 2.29 µM]	–
CCCCCCCCCCCCCCCC(=O)NC(C)C	-0.628%	–
Cc1ccc(-c2cc(-c3nnc(SCC(=O)NC(C)C(C)C)n3N)c3ccccc3n2)cc1 (centres undefined)	–	1.12 µM (active)
CNC(=O)[C@@H]1O[C@@H](n2cnc3c(NCc4ccc(N)cc4)ncnc32)[C@@H](O)[C@H]1O	6.6%	–
Cc1cc2ccccc2c[n+]1CC(O)C[n+]1cc2ccccc2cc1C	8.36% [at 11.4 µM]	–
COc1cc(C(=O)Nc2cc(C(F)(F)F)ccc2Cl)cc(OC)c1OC	–	8.91 µM (active)
CS(=O)(=O)N1CCC2(CC1)CN(C(c1ccccc1)c1ccccc1)C2	11.5%	–

Structure (SMILES)	activity, negative = inhibition	AC50
Cc1ccc(C(=O)C2=C(O)C(=O)N(CCCn3ccnc3)C2c2ccc(OC(C)C)cc2)o1 (centres undefined)	–	11.2 µM (active)
C=C(C)CN(CC#N)CC(=C)C	11% [at 11.4 µM]	–
O=C(CCCn1c(=S)[nH]c2ccc(Br)cc2c1=O)N1CCN(c2ccccn2)CC1	–	3.16 µM (active)
COc1ccc(C(=O)N2CC3(CC(c4ccc(Cl)cc4)=NO3)C[C@H]2C(=O)NCC(N)=O)cc1 (some centres undefined)	18.7%	–
c1ccc(-c2nc(-c3cccs3)[nH]c2-c2ccccc2)cc1	–	6.31 µM (active)
Cc1cc(C)c(S(=O)(=O)N2CCCCC2)c(C)c1N(C)S(=O)(=O)c1ccccc1	–	2 µM (active)
O=C(NCC1CCCO1)c1ccc(CS(=O)(=O)Cc2ccc(F)cc2)o1 (centres undefined)	25.2%	–
COc1cccc(-c2nc(NCCNC(C)=O)c3ccccc3n2)c1	22.4% [at 2.29 µM]	–
NC(N)=N/N=C\c1ccc(C2CCNCC2)cc1	2.7% [at 11.4 µM]	–
COc1ccc(NC(=O)N2CC3(CCN(C(=O)c4csnn4)CC3)C2)cc1	9.55%	–
CSC1=N/C(=C\c2ccc(Br)o2)C(=O)S1	–	39.8 µM (active)
COc1ccc(C(=O)NC(=S)NC(C)(C)C)cc1Br	–	10 µM (active)
O=C(COc1ccc(-c2ccccc2)cc1)N/N=C/c1ccccc1Br	–	4.47 µM (active)
CCN(CCO)Cc1csc2cccc(Br)c12	22.6%	–
COc1ccccc1CN1CC[C@@]2(CCCN(S(C)(=O)=O)C2)C1	6.39%	–
Cc1cccc(CSCCNC(=O)c2ccc(N(C)S(=O)(=O)c3ccccc3)cc2)c1	–	0.562 µM (active)
COC(=O)[C@@]1(Cc2ccccc2)[C@H]2c3cc(C(=O)N4CCCC4)n(Cc4ccc(OC)c(OC)c4)c3C[C@H]2CN1C(=O)c1ccccc1	–	1.26 µM (active)
CCCC[C@@H]1CN2[C@H](c3ccc(Br)cc3)[C@@H](C)CC[C@H]2C(=O)O1	-13.2% [at 11.4 µM]	–
Nc1nc(Nc2ccccc2)nc2c1ncn2[C@@H]1O[C@@H](CO)[C@H](O)[C@@H]1O	-3.52%	–
COc1ccccc1CCn1c(=O)c(-c2ccc(F)c(F)c2)nc2cncnc21	–	6.31 µM (active)

Structure (SMILES)	activity, negative = inhibition	AC50
C[C@@H]1OC2C3=C(C(=O)[C@H]4O[C@@H]4[C@H]3O)[C@@H]1[C@H]1[C@H](C)OC=C3[C@H](O)[C@H]4O[C@H]4/C(=N\OCc4ccccc4)[C@@]321	13.2% [at 11.4 µM]	–
O=S1(=O)C=C(SCc2cccc(Cl)c2)Nc2ccccc21	–	1.58 µM (active)
CC(C)NC(=O)N1CCCC2(CCN(C(=O)c3csnn3)CC2)C1	-5.11%	–
C=CCNC(=O)C1CCN(S(=O)(=O)CC)CC1	-14.6%	–
Cc1cc2c(nc1C)CCCCN2C[C@H](C)O/N=C\[C@@H](C)[C@H](OCc1ccccc1)C(C)C	-8.65% [at 11.4 µM]	–
CCOC(=O)N/N=C1/C[C@@H](O)[C@@H](O)[C@@H]2[C@@H]3C(=O)N(Cc4ccc5c(c4)OCO5)C(=O)[C@H]3CC[C@H]12	-5.83% [at 11.4 µM]	–
O=C(c1ccncc1)N1CCC2(CC1)CCN(c1ccccc1)CC2	–	10 µM (active)
CCOC(=O)N1CCN(C(=O)CCn2nc(-c3ccccc3)ccc2=O)CC1	-13.9%	–
O=[N+]([O-])c1ccccc1/C=N/n1c(COc2ccccc2)n[nH]c1=S	–	3.55 µM (active)
COc1cccc2c1OC1(C)CC2/C(=C(\C)O)C(=O)N1 (centres undefined)	–	inactive
COCCNc1ncnc2ccc(-c3ccc(C(=O)N(C)C)cc3)cc12	-1.35% [at 2.29 µM]	–
Clc1ccc2oc(-c3cccnc3)nc2c1	-12.4%	–
COc1cc(C2C(C(=O)OCCC#N)=C(C)NC3=C2S(=O)(=O)c2ccccc23)cc(OC)c1OC (centres undefined)	–	7.08 µM (active)
CCNC(=O)NC1(C(=O)Nc2ccc3c(c2)OCCO3)CCCCC1	-22.8%	–
CCCNC(=O)Cn1cnc2sc(C(=O)Nc3ccc4c(c3)OCO4)c(C)c2c1=O	–	1.12 µM (active)
CCOc1ccc(-c2nnc3ccc(SCC(=O)NCc4ccco4)nn23)cc1	–	11.2 µM (active)
CCOc1ccc(CC(C(N)=O)C(N)=O)cc1CN(C)C	-25.3%	–
Cc1n[nH]c(=O)[nH]c1=O	-0.473% [at 25.6 µM]	–
O=C(c1cc(C(F)(F)F)cc(C(F)(F)F)c1)N1CCC[C@@]2(CCN(c3ncccn3)C2)C1	-1.16%	–
